For experiment [1], the target named is Cellular tumor antigen p53 (Homo sapiens) (UniProt P04637). Kind of experiment: Primary qHTS for small molecule compounds that upregulate eGFP-tagged delta133p53alpha (in N-terminal) cells. (AID 2060322). Further: nearly all actives have a fitted effect of over 75% in size. Further: potency means the concentration at half of the fitted maximal effect.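 On activation: cells pre-induced with doxycycline then dosed without doxycycline; 0% = DMSO vehicle and 100% = reference activator.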 The following applies: NCI-H358 eGFP-delta133p53alpha fluorescence, 24 h; activation: hits give high values. The gist of the method: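 NCI-H358 cells pre-induced 24 h with 10 ng/ml doxycycline for eGFP-delta133p53alpha, plated dox-free and exposed 24 h at 37C to titrated compounds. Fixed, Hoechst-stained; gated GFP peak intensity by laser scanning cytometry, normalized to DMSO (0%) and 57.5 uM 5-azacytidine (100%).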
In general terms: qHTS replaces the single test concentration by a dilution series.

Experiment [2] concerns the target Aldehyde dehydrogenase, mitochondrial (Homo sapiens) (UniProt P05091). The experiment can be described thus: qHTS for Inhibitors of the Aldehyde Dehydrogenase Family (ALDH2) Primary screen (AID 2061308).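 Further: plate controls were vehicle for no effect and reference inhibitor for full effect; nearly all actives have a fitted effect of over 55% in size.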 The following applies: ALDH2 enzyme inhibition qHTS, 1536-well; series mostly up to 56 µM.
The target in experiment [3] is Retinaldehyde dehydrogenase 3 (Homo sapiens) (UniProt P47895). The experiment can be described thus: qHTS for Inhibitors of the Aldehyde Dehydrogenase Family (ALDH1A3) Primary screen (AID 2061315).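 Further: plate controls were DMSO vehicle for no effect and reference inhibitor for full effect.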 To be noted: ALDH inhibition qHTS; series mostly up to 56 µM.

Each structure is given as a SMILES string. Where “and” joins values, the source holds several entries; their conditions need not be identical. Equal values may be shown once. Results filed as inconclusive are left out. Unmarked numbers belong to inactive results. Calls of active or inactive are those of the source. The call rests on the fitted dose curve; in most records, active means well fitted curve in the direction sought with a large enough effect; inconclusive means small, poorly fitted or top-dose-only effect, or another doubt; inactive means no such curve, though single readings can be large; an effect the other way counts as inactive or inconclusive.

Sequence of Cellular tumor antigen p53 (Homo sapiens) (P04637 whole entry, looked up): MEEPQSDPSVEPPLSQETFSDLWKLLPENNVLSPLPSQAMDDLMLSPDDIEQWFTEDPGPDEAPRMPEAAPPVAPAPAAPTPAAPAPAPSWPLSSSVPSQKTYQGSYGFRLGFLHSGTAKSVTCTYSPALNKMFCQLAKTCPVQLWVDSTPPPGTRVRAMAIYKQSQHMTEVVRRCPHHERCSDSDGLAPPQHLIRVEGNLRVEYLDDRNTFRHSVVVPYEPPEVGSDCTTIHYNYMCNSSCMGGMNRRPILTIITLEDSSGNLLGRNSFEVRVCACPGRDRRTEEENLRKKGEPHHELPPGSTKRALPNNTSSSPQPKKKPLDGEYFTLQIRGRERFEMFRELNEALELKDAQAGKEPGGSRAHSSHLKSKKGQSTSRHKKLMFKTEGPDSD

In the case of `CC(=O)OC[C@@]12[C@H](O)C[C@]3(C)C(=CCC4[C@@]5(C)CC[C@H](O[C@@H]6O[C@H](C(=O)O)[C@@H](O[C@@H]7O[C@H](CO)[C@@H](O)[C@H](O)[C@H]7O)[C@H](O)[C@H]6O[C@@H]6O[C@H](CO)[C@@H](O)[C@H](O)[C@H]6O)[C@](C)(CO)C5CC[C@]43C)[C@@H]1CC(C)(C)[C@@H](OC(C)=O)[C@@H]2O` (some centres not stated), the activation in experiment [1] is -4.58%. In addition, the Potency result in experiment [2] and in experiment [3] was “inactive” throughout.

For `C=CC(=O)Nc1cc(Nc2nccc(-c3c[nH]c4ccccc34)n2)c(OC)cc1N(C)CCN(C)C`, in experiment [1], the Potency was 10.7 µM (active). Further, the Potency result in experiment [2] and in experiment [3] was “inactive” throughout.

For the molecule `O=C1NC2CCCCN2C12CCN(CCCN1c3ccccc3CCc3ccc(Cl)cc31)CC2` (configuration not stated), in experiment [1], the Potency is 13.5 µM (active). In addition, the Potency result in experiment [2] and in experiment [3] was “inactive” throughout.

As to `C/C=C(/C)C(=O)O[C@H]1C[C@]2(C)O[C@@H]2[C@@H](OC(C)=O)[C@@]2(C)CC[C@@](O)(C(C)C)[C@H]12`, the activation in experiment [1] is -19.1%. Further, the Potency result in experiment [2] and in experiment [3] was “inactive” in each case.

Turning to `CC(=O)OC1C(CO)OC(O[C@H]2[C@H](OC(=O)[C@]34CCC(C)(C)C[C@H]3C3=CCC5[C@@]6(C)CC[C@H](O[C@@H]7O[C@H](C(=O)O)[C@@H](O)[C@H](O[C@@H]8OC[C@@H](O)[C@H](O)[C@H]8O)[C@H]7O[C@@H]7O[C@H](CO)[C@H](O)[C@H](O)[C@H]7O)[C@@](C)(C=O)C6CC[C@@]5(C)[C@]3(C)C[C@H]4O)O[C@H](C)[C@H](OC3OC(C)C(OC4OCC(O)C(O)C4O)C(O)C3O)[C@@H]2O)C(O)C1O` (some centres not stated), in experiment [1], the activation is 4.58%. Further, the activity change, negative = inhibition was -12.7% [at 11.2 µM] in experiment [2] and 4.72% [at 11.2 µM] in experiment [3].

Regarding `C/C=C/C=C/C(=O)OC1CC/C=C/C(O)C(O)C(CCC)OC1=O` (configuration not stated), the activation in experiment [1] was -12.2%. Also, the Potency entry in experiment [2] and in experiment [3] was “inactive” each time.

For `CC1(C)CC[C@]2(C(=O)O[C@@H]3O[C@H](CO)[C@@H](O)[C@H](O)[C@H]3O)CC[C@]3(C)C(=CCC4[C@@]5(C)C[C@H](O)[C@H](O[C@@H]6O[C@H](C(=O)O)[C@@H](O)[C@H](O)[C@H]6O)[C@@](C)(CO)C5CC[C@]43C)C2C1` (some centres not stated), the activation in experiment [1] is -11.6%. For the same molecule, the values for the activity change, negative = inhibition in experiment [2] and in experiment [3] were 12.5% [at 11.2 µM] and 11% [at 11.2 µM], respectively.

In the case of `COc1c(O[C@@H]2O[C@H](CO)[C@@H](O)[C@H](O)[C@H]2O)c(CCC(=O)O)cc2ccoc12`, the activation in experiment [1] is -7.63%. Moreover, the Potency result in experiment [2] and in experiment [3] was “inactive” each time.

With `C=CC(C)(C)c1[nH]c2ccccc2c1C[C@@H]1NC(=O)[C@H](Cc2c[nH]c3ccccc23)NC1=O`, the activation in experiment [1] is 6.25%. The Potency result in experiment [2] and in experiment [3] was “inactive” throughout.

Consider `O=C(OCCOCCO)c1ccccc1Nc1cccc(C(F)(F)F)c1`, for which the activation in experiment [1] was -13% and -1.67%. Moreover, the Potency result in experiment [2] and in experiment [3] was “inactive” each time.

Consider `C=C(CCC1C(C)(O)CCC2C(C)(C)C(O)CCC12C)C(O)CO` (configuration not stated), for which the activation in experiment [1] was -7.14%. For the same molecule, the Potency entry in experiment [2] and in experiment [3] was “inactive” in each case.

Regarding `O=C(c1ccc(Cl)cc1)N1CCN(c2ccnc3cc(Cl)ccc23)CC1`, the activation in experiment [1] is -3%. The Potency entry in experiment [2] and in experiment [3] was “inactive” throughout.

Regarding `C=CC1(C)C=C2C(O)CC3C(C)(C(=O)O)CCCC3(C)C2CC1` (configuration not stated), the activation in experiment [1] is 8.04%. Further, the Potency entry in experiment [2] and in experiment [3] was “inactive” throughout.

Regarding `CC1(C)C[C@H](O)C[C@@]2(C)OC(=O)C=C12`, the activation in experiment [1] is 19.6%. The Potency result in experiment [2] and in experiment [3] was “inactive” throughout.

With `CCNC(=O)NCCCOc1cccc(CN2CCCCC2)c1`, in experiment [1], the activation is 15%. Besides, the Potency entry in experiment [2] and in experiment [3] was “inactive” each time.

`C[C@@]12C[C@]3(O)O[C@H](O1)[C@]1(COC(=O)c4ccccc4)[C@H]3C[C@@]12O[C@@H]1O[C@H](COC(=O)c2ccccc2)[C@@H](O)[C@H](O)[C@H]1O`: the activation in experiment [1] is -5.34%. The Potency result in experiment [2] and in experiment [3] was “inactive” in each case.

With `C[C@H]1[C@H](C)CC[C@]2(C(=O)OC3OC(CO)C(O)C(O)C3O)CC[C@]3(C(=O)O)C(=CCC4[C@@]5(C)CC[C@H](O[C@@H]6O[C@@H](C)[C@H](OC7OC(CO)C(O)C(O)C7O)[C@@H](O)[C@H]6O)C(C)(C)C5CC[C@]43C)[C@H]12` (some centres not stated), the activation in experiment [1] was -9.92%. The Potency entry in experiment [2] and in experiment [3] was “inactive” each time.

Consider `OC[C@H]1O[C@@H](OCCc2ccc(O)cc2)[C@H](O[C@@H]2OC[C@](O)(CO)[C@H]2O)[C@@H](O)[C@@H]1O`, for which, in experiment [1], the activation is 1.79%. Moreover, the Potency result in experiment [2] and in experiment [3] was “inactive” each time.

Turning to `CC(C)C(=O)OC[C@H]1O[C@H](O[C@H]2O[C@H](CO)[C@@H](O)[C@H](O)[C@H]2O)[C@H](O)[C@@H](O)[C@@H]1O`, in experiment [1], the activation is -6.11%. Also, the Potency result in experiment [2] and in experiment [3] was “inactive” throughout.

As for `C[C@@H]1O[C@@H](OC[C@H]2O[C@@H](OCc3ccccc3)[C@H](O)[C@@H](O)[C@@H]2O)[C@H](O)[C@H](O)[C@H]1O`, the activation in experiment [1] is 15.3%. Moreover, the Potency result in experiment [2] and in experiment [3] was “inactive” throughout.

Take `CC1=C[C@H]2[C@@H](CC1=O)[C@H](C)C[C@H](O)[C@H]2C(C)C`: in experiment [1], the activation is 10.7%. Further, the Potency entry in experiment [2] and in experiment [3] was “inactive” each time.

On to `CC1=C(C(=O)OC2OC(COC3OC(CO)C(O)C(O)C3O)C(O)C(O)C2O)C(C)(C)CCC1` (configuration not stated), for which, in experiment [1], the activation was -14.5%. In addition, the Potency entry in experiment [2] and in experiment [3] was “inactive” in each case.

For `CC(C)CCC(=O)CC1c2ccccc2C(=O)N1c1ccc2ccc(Cl)nc2n1` (configuration not stated), the activation in experiment [1] was 0.477%. Besides, the Potency entry in experiment [2] and in experiment [3] was “inactive” in each case.

Regarding `CC(NC(=O)CC(=O)O)C(=O)Nc1ccccc1C(N)=O` (configuration not stated), the activation in experiment [1] is -3.05%. The Potency result in experiment [2] and in experiment [3] was “inactive” throughout.

The record behind these values is PubChem BioAssay (NCATS).
